OPRM1-OPRD1 ag: agonists of OPRM1-OPRD1 heterodimerization, primary screen, cell-based, luminescence; 340,000 compounds, 0.3% hits; AID 504326, 2011; cells; activation, % at 9.3 µM; Mu-type opioid receptor (Homo sapiens) + Delta-type opioid receptor (Homo sapiens), …; in the data active means activation above about 18%;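 further: 0% = vehicle-treated cells and 100% = reference agonist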
HTR5A ag: HTR5A agonists in luminescence cell assay, primary screen, counter-screen for OPRM1-OPRD1 heterodimer agonist project, full-deck HTS; 5-hydroxytryptamine receptor 5A (Homo sapiens), P47898; cell-based; activation, % at 9.3 µM; 340,000 compounds, 0.61% hits; AID 504692, 2011; in the data active means activation mostly above about 9.5%, no sharp cut-off; inactive means mostly below about 7.6%;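 further: 0% = cells with vehicle only and 100% = reference agonist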
Target sequence (P47898 whole entry, looked up): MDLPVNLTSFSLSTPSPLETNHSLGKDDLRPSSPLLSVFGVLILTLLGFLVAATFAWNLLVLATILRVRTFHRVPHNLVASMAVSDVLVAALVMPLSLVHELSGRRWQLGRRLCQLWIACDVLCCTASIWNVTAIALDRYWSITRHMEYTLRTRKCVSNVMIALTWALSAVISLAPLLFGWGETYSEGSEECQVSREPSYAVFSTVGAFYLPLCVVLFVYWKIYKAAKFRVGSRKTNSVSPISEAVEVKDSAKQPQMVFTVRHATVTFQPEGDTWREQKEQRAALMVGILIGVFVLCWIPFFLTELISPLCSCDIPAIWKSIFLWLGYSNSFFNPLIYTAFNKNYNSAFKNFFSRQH
HTR5A inv ctr: HTR5A inverse agonists in luminescence cell assay, primary screen, counter-screen for OPRM1-OPRD1 heterodimer inverse agonist project, full-deck HTS. inhibition, % at 9.3 µM. 340,000 compounds, 0.083% hits. HTR5A cell line, inverse agonism. AID 504634, 2011; in the data active means inhibition mostly above about 23%, no sharp cut-off; inactive means mostly below about 18%;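 further: 0% = cells with DMSO and 100% = no-cell wells with DMSO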
MOR-DOR inv ag: inverse agonists of MOR-DOR heterodimerization, primary screen, cell-based, luminescence; cell-based MOR-DOR heterodimer luminescence, inverse agonism; inhibition, % at 9.3 µM; 340,000 compounds, 0.21% hits; AID 504357, 2011; in the data active means inhibition above about 22%, passing the limit was not always enough;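 further: 0% = cells with DMSO and 100% = wells without cells with DMSO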
MOR-DOR inv conf: inverse agonists of MOR-DOR heterodimerization, confirmation, cell-based, luminescence; inhibition, % at 9.3 µM; cells expressing OPRM1/OPRD1 heterodimer; AID 504900, 2011; shares compounds with MOR-DOR inv ag; 580 compounds, 20% hits; in the data active means inhibition above about 32%;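 further: 0% = cells with DMSO and 100% = wells lacking cells with DMSO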
HTR5A inv ctr2: HTR5A inverse agonists, counter-screen for OPRM1-OPRD1 inverse agonist project, cell-based, luminescence; inhibition, % at 9.3 µM; HTR5A-expressing cells, inverse agonism; shares compounds with MOR-DOR inv ag; 580 tested, under 10 active; AID 504914, 2011; call rule not given here;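 further: 0% = cells with DMSO and 100% = no-cell wells with DMSO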
An asterisk follows results filed as active; i = inactive; . = no result shown. An excerpt weighted towards active compounds, which were near 1.1% of everything screened.

SMILES	OPRM1-OPRD1 ag	HTR5A ag	HTR5A inv ctr	MOR-DOR inv ag	MOR-DOR inv conf	HTR5A inv ctr2
O=C1Nc2ccc(Cl)cc2C12Nc1ccccc1-c1nnc(SCc3ccccc3F)nc1O2 (stereo not given)	-9	2	4	50*	i	-3
Cc1ccccc1NC1(C#N)C(=O)Nc2ccccc21 (stereo not given)	-12	-7	4	58*	-251	-6
O=C(N/C(=C/c1ccc(F)cc1)C(=O)N1CCCC1)c1ccccc1	-3	3	-8	17	.	.
CN1CCc2c(sc3c2c(=O)n(-c2ccc(Cl)cc2)c2nncn32)C1	0	-2	-2	1	.	.
Cc1ccc(N=C2C(=O)Nc3c(C)cccc32)cc1	-11	-4	14	55*	32*	9
O=[N+]([O-])c1c(NCCCO)cc(Sc2nc3ccccc3s2)c2nonc12	-6	-5	2	35*	30	12
CC(=O)NC1C(=O)N=C(SCC(=O)Nc2ccc(C(F)(F)F)cc2Cl)NC1=O (stereo not given)	-4	0	1	18	.	.
CCCN(CCC)c1nc(-c2ccccn2)nc2ccccc12	-9	-1	3	39*	-159	-19
CC1CCC(NC(=O)CN2C(=O)NC(C)(C)C2=O)CC1 (stereo not given)	0	0	-12	1	.	.
O=C1Nc2ccc(F)cc2C12Nc1ccccc1-c1nnc(SCc3ccccc3F)nc1O2 (stereo not given)	-11	-4	10	69*	72*	10
O=C1Nc2ccccc2C1=Nc1ccc(-c2nnc3n2CCCCC3)cc1	-7	-2	6	35*	40*	3
Cc1c(C(=O)NNc2cc(=O)n(C)c(=O)n2C)cccc1[N+](=O)[O-]	-3	2	-6	20	.	.
Fc1cc(F)c(NC(=S)N2CCOCC2)c(F)c1	-1	0	1	7	.	.
O=S(=O)(c1ccccc1)N1CCN(C(=S)NC2CCCC2)CC1	-2	2	-4	7	.	.
CC(C)c1ccc(NC2(C#N)C(=O)Nc3ccccc32)cc1 (stereo not given)	-10	-3	3	59*	-13	-19
Cc1ccc2c(c1)C(=O)C(=O)N2CC(=O)Nc1ccccc1NC(=O)c1ccccn1	-9	-1	2	47*	i	-5
Cn1cnc([N+](=O)[O-])c1Sc1ncccc1N	-9	-12	29*	46*	-4	17
O=C(Nc1nnc(Cc2c[nH]c3ccccc23)s1)c1ccc(Cl)cc1Cl	4	7	8	-20	.	.
CCC(=O)OCCNc1cc(Sc2nc3ccccc3[nH]2)c2nonc2c1[N+](=O)[O-]	-8	-10	-9	43*	-10	-8
COc1cccc(/C=C/C(=O)OCC(=O)c2ccc(S(=O)(=O)N3CCCCC3)cc2)c1OC	-6	-5	13	31*	-32	17
CN(C)S(=O)(=O)c1cccc(COC(=O)c2ccc3c(c2)OCO3)c1	0	0	22	-2	.	.
CC1(C)Cc2cccc(OCC(=O)OCC(=O)Nc3ccccc3)c2O1	-1	6	-17	6	.	.
COC(=O)C1NN=C(C(=O)c2ccc(Cl)cc2)C1c1ccc(OC)cc1 (stereo not given)	-8	-9	24	47*	16	2
CC1(C)C(c2ccccc2)=NC(c2ccc(F)cc2)N1O (stereo not given)	-5	4	-5	29*	-13	-57
COc1ccc(-n2cc(-c3ccccc3)c3c(=O)[nH]cnc32)cc1	0	6	-16	1	.	.
COc1ccc2ccccc2c1/C=N/NC(=O)c1cccc([N+](=O)[O-])c1	-2	-1	5	11	.	.
O=C(CN1C(=O)C2C3CCC(C3)C2C1=O)OCC(=O)c1ccccc1 (stereo not given)	-3	-2	3	15	.	.
COc1ccccc1-c1noc2ncnc(Nc3cccc(C)c3C)c12	-3	-7	-12	14	.	.
Cc1cc(Cl)ccc1NC(=S)N1CCN(Cc2ccc3c(c2)OCO3)CC1	5	-2	39	-29	.	.

Bioassay records: PubChem, The Scripps Research Institute Molecular Screening Center
